Data: PubChem BioAssay (NCI)
About 79,000 compounds went through this panel and 15% of them were active in at least one assay; those are over-represented in the sample as a whole. A number with no mark means an inactive call. Active and inactive are the calls of the source. Cut-off read from the data, not from the text of the source: active = growth inhibition above about 70%; inactive = the rest.

Key:
[1] = NCI Yeast Anticancer Drug Screen. Data for the rad52 strain (AID 147);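 note: 0% = growth of vehicle-treated control cultures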; details: S. cerevisiae rad52 mutant growth inhibition, hits give high values
Outline: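 Read-out: growth inhibition versus vehicle-treated controls. Cells were a DNA repair-deficient yeast strain treated with compounds.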

[2] = NCI Yeast Anticancer Drug Screen. Data for the wt1 strain (AID 149);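 note: 0% = growth of vehicle-treated wt1 cultures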; details: S. cerevisiae wt1 strain (SPY 50644) growth inhibition, hits give high values
Outline: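 The wt1 strain was treated with compounds, and growth was compared with vehicle-treated cultures to give inhibition.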

[3] = NCI Yeast Anticancer Drug Screen. Data for the rad50EPP+ strain (AID 151);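 note: 0% = growth of vehicle-treated control cultures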; details: S. cerevisiae rad50 mutant strain, hits give high values
Outline: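 Growth inhibition read against vehicle controls in rad50EPP+ yeast, a strain altered in DNA damage repair, after compound exposure.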

[4] = NCI Yeast Anticancer Drug Screen. Data for the mgt1 strain (AID 153); details: S. cerevisiae mgt1 mutant growth inhibition, hits give high values
Outline: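 mgt1 yeast grown with test compound; read-out is growth inhibition versus vehicle-treated cultures.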

[5] = NCI Yeast Anticancer Drug Screen. Data for the rad50 strain (AID 155);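 note: 0% = growth of vehicle-only cultures of the same strain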; details: S. cerevisiae rad50 strain growth inhibition, hits give high values
Outline: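 Cells are treated with compound, grown, and their growth is then scored against vehicle-only cultures of the same repair-deficient yeast strain.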

[6] = NCI Yeast Anticancer Drug Screen. Data for the mec2-1 strain (AID 157); details: S. cerevisiae mec2-1 strain, hits give high values
Outline: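 Yeast mec2-1 mutant treated with compound. Readout: growth inhibition vs vehicle controls.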

[7] = NCI Yeast Anticancer Drug Screen. Data for the rad14 strain (AID 159);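 note: 0% = growth of vehicle-treated control cultures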; details: S. cerevisiae rad14 strain growth inhibition, hits give high values
Outline: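 Readout: yeast growth inhibition, referenced to vehicle-only cultures. Strain bears a defined alteration in DNA damage repair.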

[8] = NCI Yeast Anticancer Drug Screen. Data for the sgs1 mgt1 strain (AID 161);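 note: 0% = growth of cultures given vehicle only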; details: S. cerevisiae sgs1 mgt1 strain, hits give high values
Outline: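 Mutant yeast exposed to compound; growth scored against vehicle-only wells.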

[9] = NCI Yeast Anticancer Drug Screen. Data for the CLN2oe strain (AID 163);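 note: 0% = growth of vehicle-only control cultures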; details: S. cerevisiae CLN2oe strain, hits give high values
Outline: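 Read-out: yeast growth inhibition, expressed relative to vehicle-only controls. The strain bears an engineered cell-cycle alteration.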

[10] = NCI Yeast Anticancer Drug Screen. Data for the cln2 rad14 strain (AID 165);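 note: 0% = growth equal to vehicle treated cultures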; details: S. cerevisiae cln2 rad14 strain, hits give high values
Outline: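 cln2 rad14 yeast strain; compound exposure; growth inhibition read vs vehicle controls.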

[11] = NCI Yeast Anticancer Drug Screen. Data for the bub3 strain (AID 167); details: S. cerevisiae bub3 mutant strain, hits give high values
Outline: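 Part of a panel of yeast mutants defective in DNA damage repair or cell cycle regulation. Each strain is grown with compound, and inhibition is calculated relative to solvent-treated cultures.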

[12] = NCI Yeast Anticancer Drug Screen. Data for the wt2 strain (AID 169);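 note: 0% = growth of vehicle-treated yeast cultures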; details: S. cerevisiae wt2 strain growth inhibition, hits give high values
Outline: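 Read-out: growth inhibition versus vehicle-treated control cultures after compound exposure of the yeast strain.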

[13] = NCI Yeast Anticancer Drug Screen. Data for the mlh1 strain (AID 171);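 note: 0% = growth of vehicle-treated control cultures of the same strain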; details: S. cerevisiae mlh1 strain growth inhibition, hits give high values
Outline: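 Read-out: growth inhibition versus vehicle controls. Strain: engineered yeast with a defined DNA repair or cell cycle defect, compound-treated.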

[14] = NCI Yeast Anticancer Drug Screen. Data for the sgs1 strain (AID 173);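 note: 0% = growth of vehicle-only control cultures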; details: S. cerevisiae sgs1 mutant, hits give high values
Outline: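 Read-out: yeast growth inhibition relative to vehicle controls, following compound exposure of a strain with a defined DNA repair/cell cycle alteration.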

[15] = NCI Yeast Anticancer Drug Screen. Data for the mlh1 rad18 strain (AID 175); details: S. cerevisiae mlh1 rad18 strain growth inhibition, hits give high values
Outline: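 Yeast w/ defined DNA-repair lesions; compound exposure; growth vs vehicle controls → % inhibition.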

[16] = NCI Yeast Anticancer Drug Screen. Data for the rad18 strain (AID 177); details: S. cerevisiae rad18 mutant growth inhibition, hits give high values
Outline: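 Readout: growth inhibition vs vehicle controls. Cells: genetically altered yeast strain, DNA repair defect.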

[17] = at 5.0 µM (retest, dose inferred, filed as 0.5)
[18] = at 50.0 µM (retest, dose inferred, filed as 5.0)

SMILES: O=C1CCC(Cc2ccccc2)CN1 (stereo unspecified)
- growth inhibition ([1]; at 1.2 µM): -1%
- growth inhibition ([1]; at 3.7 µM): -1%
- growth inhibition ([1]; at 11.0 µM): -2%
- growth inhibition ([1]; at 33.0 µM): -3%
- growth inhibition ([1]; at 100.0 µM): 0%
- growth inhibition ([2]; at 1.2 µM): -3%
- growth inhibition ([2]; at 3.7 µM): -2%
- growth inhibition ([2]; at 11.0 µM): 1%
- growth inhibition ([2]; at 33.0 µM): -2%
- growth inhibition ([2]; at 100.0 µM): -1%
- growth inhibition ([3]; at 1.2 µM): -1%
- growth inhibition ([3]; at 3.7 µM): 0%
- growth inhibition ([3]; at 11.0 µM): 12%
- growth inhibition ([3]; at 33.0 µM): 25%
- growth inhibition ([3]; at 100.0 µM): 42%
- growth inhibition ([4]; at 1.2 µM): -1%
- growth inhibition ([4]; at 3.7 µM): -5%
- growth inhibition ([4]; at 11.0 µM): -1%
- growth inhibition ([4]; at 33.0 µM): 68%
- growth inhibition ([4]; at 100.0 µM): 93% (active)
- growth inhibition ([5]; at 1.2 µM): -1%
- growth inhibition ([5]; at 3.7 µM): -2%
- growth inhibition [5, 17]: 10%
- growth inhibition ([5]; at 11.0 µM): -2%
- growth inhibition ([5]; at 33.0 µM): -3%
- growth inhibition [5, 18]: 7%
- growth inhibition ([5]; at 50.0 µM): 7.1%
- growth inhibition ([5]; at 100.0 µM): -1%
- growth inhibition ([6]; at 1.2 µM): -1%
- growth inhibition ([6]; at 3.7 µM): -1%
- growth inhibition [6, 17]: -11%
- growth inhibition ([6]; at 11.0 µM): 0%
- growth inhibition ([6]; at 33.0 µM): -1%
- growth inhibition [6, 18]: -3%
- growth inhibition ([6]; at 50.0 µM): 19.7%
- growth inhibition ([6]; at 100.0 µM): 3%
- growth inhibition ([7]; at 1.2 µM): -2%
- growth inhibition ([7]; at 3.7 µM): -1%
- growth inhibition ([7]; at 11.0 µM): -2%
- growth inhibition ([7]; at 33.0 µM): -1%
- growth inhibition ([7]; at 100.0 µM): 1%
- growth inhibition [8, 17]: 3%
- growth inhibition [8, 18]: 80% (active)
- growth inhibition ([8]; at 50.0 µM): 81.5% (active)
- growth inhibition ([9]; at 1.2 µM): -8%
- growth inhibition ([9]; at 3.7 µM): -5%
- growth inhibition ([9]; at 11.0 µM): 3%
- growth inhibition ([9]; at 33.0 µM): -4%
- growth inhibition ([9]; at 100.0 µM): -6%
- growth inhibition [10, 17]: -2%
- growth inhibition [10, 18]: 4%
- growth inhibition ([10]; at 50.0 µM): 0.15%
- growth inhibition ([11]; at 1.2 µM): -4%
- growth inhibition ([11]; at 3.7 µM): -5%
- growth inhibition [11, 17]: -11%
- growth inhibition ([11]; at 11.0 µM): -5%
- growth inhibition ([11]; at 33.0 µM): -7%
- growth inhibition [11, 18]: -8%
- growth inhibition ([11]; at 50.0 µM): 10.9%
- growth inhibition ([11]; at 100.0 µM): -8%
- growth inhibition ([12]; at 1.2 µM): -3%
- growth inhibition ([12]; at 3.7 µM): 0%
- growth inhibition ([12]; at 11.0 µM): 3%
- growth inhibition ([12]; at 33.0 µM): 50%
- growth inhibition ([12]; at 100.0 µM): 92% (active)
- growth inhibition ([13]; at 1.2 µM): -3%
- growth inhibition ([13]; at 3.7 µM): -2%
- growth inhibition ([13]; at 11.0 µM): 0%
- growth inhibition ([13]; at 33.0 µM): 37%
- growth inhibition ([13]; at 100.0 µM): 90% (active)
- growth inhibition ([14]; at 1.2 µM): 0%
- growth inhibition ([14]; at 3.7 µM): 1%
- growth inhibition ([14]; at 11.0 µM): 11%
- growth inhibition ([14]; at 33.0 µM): 62%
- growth inhibition ([14]; at 100.0 µM): 93% (active)
- growth inhibition [15, 17]: -9%
- growth inhibition [15, 18]: 1%
- growth inhibition ([15]; at 50.0 µM): 3.7%
- growth inhibition ([16]; at 1.2 µM): 1%
- growth inhibition ([16]; at 3.7 µM): -2%
- growth inhibition ([16]; at 11.0 µM): 4%
- growth inhibition ([16]; at 33.0 µM): 0%
- growth inhibition ([16]; at 100.0 µM): 1%

SMILES: Clc1ccc(/C(=C\c2ccccc2)Cn2ccnc2)cc1
- growth inhibition ([1]; at 1.2 µM): 18%
- growth inhibition ([1]; at 3.7 µM): 34%
- growth inhibition ([1]; at 11.0 µM): 53%
- growth inhibition ([1]; at 33.0 µM): 86% (active)
- growth inhibition ([1]; at 100.0 µM): 76% (active)
- growth inhibition ([2]; at 1.2 µM): 9%
- growth inhibition ([2]; at 3.7 µM): 12%
- growth inhibition ([2]; at 11.0 µM): 28%
- growth inhibition ([2]; at 33.0 µM): 20%
- growth inhibition ([2]; at 100.0 µM): 39%
- growth inhibition ([3]; at 1.2 µM): 26%
- growth inhibition ([3]; at 3.7 µM): 54%
- growth inhibition ([3]; at 11.0 µM): 92% (active)
- growth inhibition ([3]; at 33.0 µM): 95% (active)
- growth inhibition ([3]; at 100.0 µM): 96% (active)
- growth inhibition ([4]; at 1.2 µM): 14%
- growth inhibition ([4]; at 3.7 µM): 22%
- growth inhibition ([4]; at 11.0 µM): 60%
- growth inhibition ([4]; at 33.0 µM): 71% (active)
- growth inhibition ([4]; at 100.0 µM): 87% (active)
- growth inhibition ([5]; at 1.2 µM): 22%
- growth inhibition ([5]; at 3.7 µM): 34%
- growth inhibition [5, 17]: 52%
- growth inhibition ([5]; at 11.0 µM): 54%
- growth inhibition ([5]; at 33.0 µM): 84% (active)
- growth inhibition [5, 18]: 92% (active)
- growth inhibition ([5]; at 50.0 µM): 79% (active)
- growth inhibition ([5]; at 100.0 µM): 85% (active)
- growth inhibition ([6]; at 1.2 µM): 11%
- growth inhibition ([6]; at 3.7 µM): 21%
- growth inhibition [6, 17]: -14%
- growth inhibition ([6]; at 11.0 µM): 37%
- growth inhibition ([6]; at 33.0 µM): 54%
- growth inhibition [6, 18]: 88% (active)
- growth inhibition ([6]; at 50.0 µM): 82.3% (active)
- growth inhibition ([6]; at 100.0 µM): 67%
- growth inhibition ([7]; at 1.2 µM): 38%
- growth inhibition ([7]; at 3.7 µM): 51%
- growth inhibition ([7]; at 11.0 µM): 68%
- growth inhibition ([7]; at 33.0 µM): 81% (active)
- growth inhibition ([7]; at 100.0 µM): 80% (active)
- growth inhibition [8, 17]: 30%
- growth inhibition [8, 18]: 95% (active)
- growth inhibition ([8]; at 50.0 µM): 79.7% (active)
- growth inhibition ([9]; at 1.2 µM): 11%
- growth inhibition ([9]; at 3.7 µM): 21%
- growth inhibition ([9]; at 11.0 µM): 48%
- growth inhibition ([9]; at 33.0 µM): 75% (active)
- growth inhibition ([9]; at 100.0 µM): 74% (active)
- growth inhibition [10, 17]: 26%
- growth inhibition [10, 18]: 92% (active)
- growth inhibition ([10]; at 50.0 µM): 73.2% (active)
- growth inhibition ([11]; at 1.2 µM): 10%
- growth inhibition ([11]; at 3.7 µM): 32%
- growth inhibition [11, 17]: 51%
- growth inhibition ([11]; at 11.0 µM): 44%
- growth inhibition ([11]; at 33.0 µM): 72% (active)
- growth inhibition [11, 18]: 97% (active)
- growth inhibition ([11]; at 50.0 µM): 88.2% (active)
- growth inhibition ([11]; at 100.0 µM): 89% (active)
- growth inhibition ([12]; at 1.2 µM): 20%
- growth inhibition ([12]; at 3.7 µM): 29%
- growth inhibition ([12]; at 11.0 µM): 46%
- growth inhibition ([12]; at 33.0 µM): 54%
- growth inhibition ([12]; at 100.0 µM): 77% (active)
- growth inhibition ([13]; at 1.2 µM): 5%
- growth inhibition ([13]; at 3.7 µM): 19%
- growth inhibition ([13]; at 11.0 µM): 39%
- growth inhibition ([13]; at 33.0 µM): 51%
- growth inhibition ([13]; at 100.0 µM): 74% (active)
- growth inhibition ([14]; at 1.2 µM): 44%
- growth inhibition ([14]; at 3.7 µM): 54%
- growth inhibition ([14]; at 11.0 µM): 69%
- growth inhibition ([14]; at 33.0 µM): 90% (active)
- growth inhibition ([14]; at 100.0 µM): 83% (active)
- growth inhibition [15, 17]: 42%
- growth inhibition [15, 18]: 94% (active)
- growth inhibition ([15]; at 50.0 µM): 78.6% (active)
- growth inhibition ([16]; at 1.2 µM): 46%
- growth inhibition ([16]; at 3.7 µM): 64%
- growth inhibition ([16]; at 11.0 µM): 81% (active)
- growth inhibition ([16]; at 33.0 µM): 93% (active)
- growth inhibition ([16]; at 100.0 µM): 92% (active)
